Data taken from PubChem BioAssay (NCATS).
“And” between values parts separate entries of the source, which are not always exact repeats. Equal entries are not always repeated. Records with an inconclusive call do not appear. A call without a number means that no potency is given here. Some compounds were tested as several samples or in several runs, with calls that do not always agree. The source made the active and inactive calls. Calls come from the whole dose curve; as a rule, active = well fitted inhibition curve with a large enough effect; inconclusive = small, poorly fitted or top-dose-only effect; inactive = no such curve, though single readings can be large or run the other way.

Legend:
[1] = target: Cytochrome P450 2C9 (Homo sapiens) (UniProt P11712); test: qHTS Assay for Inhibitors and Substrates of Cytochrome P450 2C9 (AID 883); note: nearly all actives have a fitted effect of over 60% in size
Cytochrome P450 2C9 (Homo sapiens), sequence (P11712 whole entry, looked up): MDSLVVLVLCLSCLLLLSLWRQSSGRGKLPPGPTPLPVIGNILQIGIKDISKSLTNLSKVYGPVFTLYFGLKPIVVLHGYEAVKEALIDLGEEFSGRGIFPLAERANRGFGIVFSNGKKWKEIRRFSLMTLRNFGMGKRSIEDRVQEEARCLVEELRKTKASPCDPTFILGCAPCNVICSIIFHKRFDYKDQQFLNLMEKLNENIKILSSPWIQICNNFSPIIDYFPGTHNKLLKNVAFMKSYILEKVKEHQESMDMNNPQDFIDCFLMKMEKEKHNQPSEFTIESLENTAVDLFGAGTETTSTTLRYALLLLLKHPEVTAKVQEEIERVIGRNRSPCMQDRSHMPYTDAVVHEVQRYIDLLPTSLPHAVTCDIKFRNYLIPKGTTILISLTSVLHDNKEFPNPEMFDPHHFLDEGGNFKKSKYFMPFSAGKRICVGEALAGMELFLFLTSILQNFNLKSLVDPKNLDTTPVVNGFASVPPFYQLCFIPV
Method in brief: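 Luminescent read-out of deoxyluciferin hydroxylation, normalized to 57uM sulphaphenazole (AC100). Reaction: 10nM enzyme, 100uM Luciferin-H (equal to KM), 25mM KPO4, 10 min compound preincubation, then 60 min with NADPH regeneration, both at 37C.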

[2] = target: Cytochrome P450 3A4 (Homo sapiens) (UniProt P08684); test: qHTS Assay for Inhibitors and Substrates of Cytochrome P450 3A4 (AID 884); note: nearly all actives have a fitted effect of over 50% in size; note: potency is the fitted concentration of half-maximal effect; for activity change, negative = inhibition: series mostly up to about 57 µM
Cytochrome P450 3A4 (Homo sapiens), sequence (P08684 whole entry, looked up): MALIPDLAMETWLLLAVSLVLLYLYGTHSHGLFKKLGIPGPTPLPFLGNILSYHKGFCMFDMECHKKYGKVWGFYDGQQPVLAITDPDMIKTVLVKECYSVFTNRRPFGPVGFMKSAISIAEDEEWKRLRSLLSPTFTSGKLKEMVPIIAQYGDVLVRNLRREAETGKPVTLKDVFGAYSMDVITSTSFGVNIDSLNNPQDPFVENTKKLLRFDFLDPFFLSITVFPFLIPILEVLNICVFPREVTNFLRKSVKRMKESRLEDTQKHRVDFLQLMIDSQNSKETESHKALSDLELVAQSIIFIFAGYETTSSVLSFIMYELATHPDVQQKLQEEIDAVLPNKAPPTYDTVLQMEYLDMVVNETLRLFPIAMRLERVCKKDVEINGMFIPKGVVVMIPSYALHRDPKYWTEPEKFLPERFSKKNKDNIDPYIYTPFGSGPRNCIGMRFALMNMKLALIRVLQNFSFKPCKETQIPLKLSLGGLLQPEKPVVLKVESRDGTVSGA
Method in brief: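 Luminescent readout of luciferin produced by CYP3A4 (20 nM) dealkylation of Luciferin-PPXE, 25 uM (its KM). NADPH-driven reaction ran 60 min at RT after 10 min compound preincubation; data scaled to 57 uM ketoconazole as 100% inhibition.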

[3] = target: Cytochrome P450 2D6 (Homo sapiens) (UniProt P10635); test: qHTS Assay for Inhibitors and Substrates of Cytochrome P450 2D6 (AID 891);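 note: luciferin methyl ether substrate demethylated by CYP2D6 with NADPH regeneration; nearly all actives have a fitted effect of over 60% in size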
Cytochrome P450 2D6 (Homo sapiens), sequence (P10635 whole entry, looked up): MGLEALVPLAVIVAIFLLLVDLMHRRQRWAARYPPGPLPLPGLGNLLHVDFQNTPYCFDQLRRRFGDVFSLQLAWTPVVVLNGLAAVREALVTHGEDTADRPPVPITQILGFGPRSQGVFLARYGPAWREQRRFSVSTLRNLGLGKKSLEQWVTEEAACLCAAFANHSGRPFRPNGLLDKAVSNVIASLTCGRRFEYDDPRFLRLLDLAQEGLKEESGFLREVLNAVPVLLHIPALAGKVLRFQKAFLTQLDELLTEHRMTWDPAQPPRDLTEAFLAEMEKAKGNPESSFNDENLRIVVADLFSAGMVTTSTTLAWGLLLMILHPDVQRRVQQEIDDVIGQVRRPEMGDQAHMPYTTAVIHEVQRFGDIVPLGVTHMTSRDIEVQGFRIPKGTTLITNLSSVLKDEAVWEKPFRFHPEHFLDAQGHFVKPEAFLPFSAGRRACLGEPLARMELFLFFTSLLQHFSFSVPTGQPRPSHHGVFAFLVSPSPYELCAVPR
Method in brief: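 Luminescent read-out of luciferin formed by 5 nM human CYP2D6 demethylating 30 uM Luciferin-ME EGE (Km level) over 60 min at room temperature after NADPH regeneration addition. Data normalized to full inhibition by 1.43 uM quinidine.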

[4] = target: Cytochrome P450 2C19 (Homo sapiens) (UniProt P33261); test: qHTS Assay for Inhibitors and Substrates of Cytochrome P450 2C19 (AID 899); note: nearly all actives have a fitted effect of over 60% in size; note: potency is the fitted concentration of half-maximal effect
Cytochrome P450 2C19 (Homo sapiens), sequence (P33261 whole entry, looked up): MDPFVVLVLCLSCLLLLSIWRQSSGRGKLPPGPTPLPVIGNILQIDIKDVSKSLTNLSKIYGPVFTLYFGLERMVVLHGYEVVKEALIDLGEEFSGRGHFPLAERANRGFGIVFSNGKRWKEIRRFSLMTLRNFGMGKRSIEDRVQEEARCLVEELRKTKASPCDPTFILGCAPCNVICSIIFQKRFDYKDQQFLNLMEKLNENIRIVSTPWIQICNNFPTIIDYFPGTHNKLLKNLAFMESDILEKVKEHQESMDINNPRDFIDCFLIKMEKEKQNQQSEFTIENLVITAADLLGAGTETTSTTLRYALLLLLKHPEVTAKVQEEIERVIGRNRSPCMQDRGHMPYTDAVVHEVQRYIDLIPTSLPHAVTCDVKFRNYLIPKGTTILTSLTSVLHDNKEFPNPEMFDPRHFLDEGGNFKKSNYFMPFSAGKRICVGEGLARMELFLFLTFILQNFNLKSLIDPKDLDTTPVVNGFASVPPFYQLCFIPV
Method in brief: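 Luminescence readout of luciferin formed from 10uM Luciferin-H EGE (KM level) by 5 nM CYP2C19 in 50mM KPO4. 60 min NADPH-driven reaction at 37C after 10 min compound preincubation; data scaled to 57uM ketoconazole inhibition.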

Structure (SMILES) | Potency [1] | activity change, negative = inhibition [2] | Potency [3] | Potency [4] | Potency [2]
CC(=O)OCC1OC(c2ccc(C(C)=O)cc2)C=CC1OC(C)=O (centres undefined) | inactive | -20.5% [at 11.4 µM] (inactive) | inactive | inactive | 
COC(=O)NC(c1ccc2ccccc2c1)C(C(C)=O)C(=O)OC (centres undefined) | inactive | -19.4% [at 11.4 µM] (inactive) | inactive | 1.26 µM (active) | 
COC(=O)NC(c1cccc(C)c1)[C@]1(C(C)=O)CCCC1=O (some centres undefined) | inactive | -27.8% [at 11.4 µM] (inactive) | inactive | inactive | 
COC(=O)NC(c1ccccc1)[C@@]1(C(=O)OC)CCCC1=O (some centres undefined) | inactive | -15.7% [at 11.4 µM] (inactive) | inactive | inactive | 
O=Cc1ccc(OC2C=CC(c3ccccc3)OC2CO)cc1 (centres undefined) | inactive | -9.85% [at 11.4 µM] (inactive) | inactive | inactive | 
CCOC(=O)[C@]1(C(NC(=O)OC)c2cccc(C)c2)CCCC1=O (some centres undefined) | inactive | -23.1% [at 11.4 µM] (inactive) | inactive | inactive | 
CC(=O)OCC1OC(C#Cc2ccc(Cl)cc2)C=CC1OC(C)=O (centres undefined) | inactive | -14.6% [at 11.4 µM] (inactive) and -6.86% [at 11.4 µM] (inactive) | inactive | 1 µM (active) and inactive | 
CN1CCc2nc(-c3ccccc3)c(-c3ccccc3)cc2C1 | inactive | -24.2% [at 11.4 µM] (inactive) | inactive | inactive | 
COC(=O)NC(CC(C)=O)c1cccc(F)c1 (centres undefined) | inactive | -53.6% [at 11.4 µM] (inactive) | inactive | inactive | 
CCOC(=O)[C@]1(C(NC(=O)OC)c2ccco2)CCCC1=O (some centres undefined) | inactive | -19.8% [at 11.4 µM] (inactive) | inactive | inactive | 
COC(=O)NC(c1cccc(F)c1)[C@@]1(C(=O)OC)CCCC1=O (some centres undefined) | inactive | -15.7% [at 11.4 µM] (inactive) | inactive | inactive | 
Cc1ccc(C#CC2C=CC(Oc3ccc4c(c3)OCO4)C(CO)O2)c(C)c1 (centres undefined) | inactive | -16.9% [at 11.4 µM] (inactive) | inactive | inactive | 
COC(=O)NC(CC(C)=O)c1cccc(C)c1 (centres undefined) | inactive | -19.5% [at 11.4 µM] (inactive) | inactive | inactive | 
COC(=O)CC1=COC(O)C2C(CO)=CC[C@@H]12 (some centres undefined) | inactive | -14.7% [at 11.4 µM] (inactive) | inactive | inactive | 
CC1CCC(C(=O)O)NC1c1cccc(N2CCCC2=O)c1 (centres undefined) | inactive | -12.3% [at 11.4 µM] (inactive) | inactive | inactive | 
CCOC(=O)OCC1OC(c2cc(C)cc(C)c2)C=CC1OC(=O)OCC (centres undefined) | inactive |  | inactive | inactive | 3980 nM (active)
O=C1C=C[C@@H](O)[C@@H]2[C@H]3C(=O)N(c4ccc(F)cc4F)C(=O)[C@@H]3CC[C@@H]12 | inactive | -59.6% [at 11.4 µM] (inactive) | inactive | inactive | 
CC1CCC2C(=O)N3C(CCC(C)C3c3ccc(-c4ccco4)cc3)C(=O)N2C1c1ccc(-c2ccco2)cc1 (centres undefined) | inactive | -11.9% [at 11.4 µM] (inactive) | inactive | inactive | 
COC(=O)NC(/C(C(=O)OC)=C(\C)NCc1ccccc1)c1ccco1 (centres undefined) | inactive | -20.3% [at 11.4 µM] (inactive) | inactive | inactive | 
CC1(C)OC(C(O)(c2cccc3c2oc2ccccc23)c2cccc3c2oc2ccccc23)C(C(O)(c2cccc3c2oc2ccccc23)c2cccc3c2oc2ccccc23)O1 (centres undefined) | inactive | -15.2% [at 11.4 µM] (inactive) | inactive | inactive | 
CCN1C(C)=C(C(=O)OC)C(c2ccccc2)N2C(=O)[C@@]3(C(=O)OC)O[C@@]12C1C(=O)N(C)C(=O)C13 (some centres undefined) | inactive | -27.7% [at 11.4 µM] (inactive) | inactive | inactive | 
COC1C(O)COC1/C=C/c1ccccc1 (centres undefined) | inactive | -19.7% [at 11.4 µM] (inactive) | inactive | inactive | 
Cc1c(OCc2ccccc2)cccc1OCc1ccccc1 | inactive | -25.2% [at 11.4 µM] (inactive) | inactive | inactive | 
CC12C=C(/C=C/C=C/c3ccco3)C(C)(C1)C(/C=C/c1ccco1)CC2=O (centres undefined) | inactive | 5.62% [at 11.4 µM] (inactive) | inactive | inactive | 
COC(=O)NC(CC(C)=O)c1ccc(F)cc1 (centres undefined) | inactive | -12% [at 11.4 µM] (inactive) | inactive | inactive | 
O=C1C2Cc3c([nH]c4ccccc34)C(c3ccccc3)N2C(=O)C2Cc3c([nH]c4ccccc34)C(c3ccccc3)N12 (centres undefined) | inactive | -20.8% [at 11.4 µM] (inactive) | inactive | inactive | 
